Out of some 340,000 compounds screened, about 3,300 (0.97%) were called active. The sample holds actives, similar compounds and a random draw of the others, so the mix is not that of the screen. Unmarked numbers belong to inactive results.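 The calls were made as follows: active = mean activation above about 17%, with every replicate also reaching it (limit read from the data, passing the limit was not always enough); inconclusive = only one of the two conditions met; inactive = the rest.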
biological target: Protein FosB (Mus musculus) (UniProt P13346); assay: enhancers of mouse delta FosB DNA binding – biochemical, fluorescence polarization, TAMRA-CDK5 oligo, single point, primary screen (AID 493131); settings: purified delta FosB, at 25 µM, stronger effect = higher value, percent of positive-control signal above neutral wells;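 also: fluorescence polarization rise as delta FosB binds a TAMRA Cdk5 AP-1 oligo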
Sequence (P13346 whole entry, looked up): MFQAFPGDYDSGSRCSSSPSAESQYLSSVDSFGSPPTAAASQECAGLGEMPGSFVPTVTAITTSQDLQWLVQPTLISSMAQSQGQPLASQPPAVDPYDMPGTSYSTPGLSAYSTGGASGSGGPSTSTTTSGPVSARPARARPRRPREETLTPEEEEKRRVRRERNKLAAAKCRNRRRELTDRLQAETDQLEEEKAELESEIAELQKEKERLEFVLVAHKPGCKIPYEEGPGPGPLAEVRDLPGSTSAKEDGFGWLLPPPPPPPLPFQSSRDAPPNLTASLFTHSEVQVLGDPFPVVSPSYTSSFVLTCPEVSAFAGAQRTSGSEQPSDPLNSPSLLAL

Structure (SMILES)	activation
CC1=C(C(=O)OCc2ccccc2)C(c2ccc(C(F)(F)F)cc2)NC(=O)N1CCCCCC(=O)O (stereo not given)	-6.43%
COc1ccc2oc(C(=O)OCC(=O)N(CC(C)C)c3c(N)n(Cc4ccccc4)c(=O)[nH]c3=O)c(C)c2c1	3.39%
CC(=O)N1CC(=O)N(CC(=O)Nc2ccc(Br)cc2)C1=S	-0.232%
COCCNC(=O)c1snc2ccc(Cl)cc12	-8.32%
COc1ccc(C2CC(=O)Nc3sc(=N)c4c(N)c(C#N)c(N)nc4c32)cc1OC (stereo not given)	2.35%
Cc1nn(C)cc1CNC(=O)Nc1ccc(Cl)cc1	-6.86%
COC(=O)CN1C(=O)N/C(=C/c2ccc(OC)c(C)c2OC)C1=O	-0.812%
O=C(Cn1nnc(-c2ccc3c(c2)OCO3)n1)NCc1ccco1	33.3% (active)
COc1ccc(NC(=O)c2ccc(C#CC(C)(C)O)cc2)cc1	-5.48%
Cc1cc(C)c(C#N)c(SCC(=O)Nc2ccccc2)n1	3.54%
CCc1ccc(C(=O)OCC(=O)NCC(F)(F)F)cc1	-1.18%
O=C(NCCOc1ccccc1F)Nc1ccc(Br)cc1	-2.98%
O=C(COc1ccccc1)Nc1ccc(F)cc1	-2.09%
Cc1ccc2nc(N(CCN(C)C)C(=O)C3=COCCO3)sc2c1	-2.06%
Nc1ccn(CC(=O)N2CCN(c3ccccn3)CC2)c(=O)n1	-4.48%
Cc1ccc(-c2cc(C(=O)NCc3cn(C)nc3C)c3cc(Br)ccc3n2)cc1	36.8% (active)
COc1cc(OC)cc(C(=O)N[C@H](C(=O)NNC(=O)c2ccc(Br)cc2)C(C)C)c1	23.4% (active)
COc1cc(C(=S)NCc2ccccc2)cc(Br)c1O	-3.42%
Cc1ccc(C(=O)NC(C)c2ccccc2)cc1Br (stereo not given)	-1.72%
O=C(/C=C/c1ccc(F)cc1)NCCNC(=O)/C=C/c1ccc(F)cc1	53.1% (active)
COc1cc2[nH]c(=O)n(CCC(=O)NC3CCN(Cc4ccccc4)CC3)c(=O)c2cc1OC	-7.1%
CC(=O)c1ccc(S(=O)(=O)N2CCC(Oc3ccc(-n4cnnn4)cc3)CC2)cc1	12.7%
O=C1c2cccc3cccc(c23)C(=O)N1c1cccc(O)c1	27.4% (active)
CCOC(=O)CNC(=O)CSc1nnc(-c2cccc(OC)c2)n1CC	-2.27%
Cc1nnc(NC(=O)C(c2ccccc2)c2ccccc2)s1	-0.437%
Cc1ccc(NC(=O)NNC(=O)c2sccc2-n2cccc2)cc1	-2.71%
COc1ccc2sc(N(CCCN(C)C)C(=O)c3ccc(S(=O)(=O)N(C)C4CCCCC4)cc3)nc2c1	15.3%
CC1(C(=O)O)CCC(C(=O)Nc2ccc(Cl)c(Cl)c2)C1(C)C (stereo not given)	-5.56%

Structure (SMILES)	activation
Cc1nnc(NC(=O)c2ccc3nccnc3c2)s1	1.3%
O=C(COc1coc(CN2CCN(c3ccccc3F)CC2)cc1=O)N1CCc2ccccc21	21.9% (active)
COc1ccc2nc(/N=C(\N)NC(=O)Nc3ccccc3)nc(C)c2c1	52.1% (active)
Cc1cccc(C)c1NC(=O)c1ccc(CN2CCc3ccccc3C2)cc1	5.39%
NC(=O)NC(=O)CSc1nc2cc([N+](=O)[O-])ccc2n1-c1cccc(C(F)(F)F)c1	20.9% (active)
COc1ccc(NS(=O)(=O)c2ccc(C(=O)Nc3c(C)n(C)n(-c4ccccc4)c3=O)cc2)cc1	1.19%
COC(=O)c1ccc(C2C(Oc3ccccc3C)C(=O)N2CCc2ccc(OC)c(OC)c2)cc1 (stereo not given)	-14.8%
Cc1cc(C)n(CC(O)COc2ccc(C(C)(C)C)cc2)n1 (stereo not given)	-7.22%
COc1cccc(NC(=O)CN(C)C(=O)Cc2ccc(Cl)cc2Cl)c1	-4.55%
COc1ccc(C)cc1NC(=O)CCCN1C(=O)NC(C)(C)C1=O	1.82%
COc1ccc(C(=O)Nc2cc(C)c(NC(=O)c3ccccc3OC)cn2)cc1	-13.9%
CCN(CC(=O)Nc1c(F)cccc1F)C(=O)Cc1cccs1	3.46%
CCOC(=O)C1=C(O)/C(=C/c2ccc(OCC(=O)Nc3ccc(C)cc3)cc2)N=C1C	30.5% (active)
COc1ccc(-c2cc(=O)oc3cc(OC(C)C(=O)NCC4CCC(C(=O)O)CC4)ccc23)cc1 (stereo not given)	2.8%
CC(=O)c1ccc(NC(=O)C2CC(=O)Nc3nc4ccccc4n32)cc1 (stereo not given)	19.8% (active)
C/C(=C\C(=O)c1cccnc1)Nc1ccc(C)c(C)c1	-1.12%
Cc1n[nH]c(=O)c2c1nnn2Cc1ccc(F)cc1	0.186%
Cc1sc2nc(CSCC(=O)NC3CCCCC3)[nH]c(=O)c2c1C	-10.1%
Cc1oc(-c2cccc(Cl)c2)[n+]([O-])c1C	7.9%
CS(=O)(=O)N(CC(=O)N1CCN(Cc2ccccc2)CC1)c1ccc2c(c1)OCCO2	-2.7%
CCOC(=O)C1=C(C)N(C[C@@H]2CC[C@@H](Cc3ccc(-c4ccccc4)cc3)O2)C(=O)NC1c1ccc([N+](=O)[O-])cc1 (stereo not given in full)	-9.34%
Cc1cccc(Nc2nnc(SCC(=O)c3c(N)n(C4CC4)c(=O)[nH]c3=O)s2)c1C	-2.18%
COc1ccc2sc(-c3ccc(N(C)C)cc3)c(C#CCO)c2c1	-9.84%
COc1ccc(N(C)S(=O)(=O)c2ccc3c(c2)CC(C)N3C(=O)C2CC2)c(OC)c1 (stereo not given)	-12.2%
CC(NC(=O)CCCC1CCCCC1)c1ccc(S(N)(=O)=O)cc1 (stereo not given)	-18.3%
COc1ccc(OC)c(S(=O)(=O)N(C)CC(=O)N2CCN(c3ccccc3)CC2)c1	3.45%
O=C(COC(=O)c1ccc(S(=O)(=O)N2CCc3ccccc3C2)cc1)NC(=O)NCc1ccco1	61.2% (active)

— PubChem BioAssay AID493131 (Broad Institute, 2011)
